# Calls of active or inactive are those of the source.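 How the source made its calls: active means z-score of at least 1.8 in each of two replicates, scored against plate mean and spread of sample wells; inactive means the rest.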
# Experiment: MELAS cybrid and Rieske KO viability enhancers – cell-based, MELAS cybrids, Rieske KO mouse fibroblasts, CellTiter-Glo, primary screen (AID 1508586);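 further: test concentration not given here; z relative to plate mean and SD of compound and empty wells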
# Settings: Rieske KO mouse fibroblast survival, low glucose, CellTiter-Glo 72 h
row,SMILES,z-score
1,CCC(CC)CNc1cc(C(=O)NCCN(C)C)cc(S(=O)(=O)Nc2ccc(OC)cc2)c1,0.972
2,COc1ccc(CNC(=O)c2cc(NCc3nc[nH]c3C)cc(S(=O)(=O)N3CCCC3)c2)cc1,-0.812
3,COC(=O)c1c(NC(=O)C2CCOC2)c2cc(NC(C)CO)cnc2n1CCCc1ccccc1 (stereo not given),1.02
4,CC(C)CN1CC(OCc2cccc(F)c2)CN(C(=O)c2cccc(N3CCNC3=O)c2)CC1=O (stereo not given),-0.354
5,CC(C)OCCNC1CCc2c(c(C(=O)N(C)Cc3ccccc3)nn2C)C1 (stereo not given),-0.804
6,C[C@@H](NC(=O)N[C@H]1C[C@H]2C(=O)N[C@H](Cc3ccc(O)cc3)C(=O)N2C1)c1ccccc1,-0.613
7,Cc1csc(-c2cc(C(=O)NCCN3CCCCC3)cc(S(=O)(=O)N3CCOCC3)c2)c1,-0.233
8,CC(C)NS(=O)(=O)c1cc(NC2CCCCC2)cc(C(=O)NC2Cc3ccccc3C2)c1,-0.431
9,Cc1ccc(-c2cc(C(=O)N(C)CCc3cnn(C)c3)cc(S(=O)(=O)N3CCOCC3)c2)s1,-0.0313
10,Cc1nnc(CN(C)C(=O)c2cc(-c3ccc(C)s3)cc(S(=O)(=O)N3CCOCC3)c2)o1,-0.11
11,CC[C@@H]1NC(=O)[C@H]2CN(C(=O)Oc3cccc4ccccc34)CCN2C1=O,0.404
12,Cc1cc(-c2cc3c(n(C)c2=O)CCN(Cc2ccc(Sc4nncn4C)o2)C3)ccc1F,-0.369
13,CCN1CCN(C(=O)c2cc(-c3cc(C)cs3)cc(S(=O)(=O)N3CCOCC3)c2)CC1,-0.432
14,Cc1ccc(CNC(=O)c2nn(C)c3c2CC(NC2CCN(Cc4ccccc4)CC2)CC3)o1 (stereo not given),0.979
15,COc1ccc(CN2CC(OCc3cccnc3)CN(C(=O)C3=NN(C)C(=O)CC3)CC2=O)cc1 (stereo not given),-0.34
16,CC(C)CCNc1cc(C(=O)N[C@H]2CCCCNC2=O)cc(S(=O)(=O)NC(C)C)c1,0.262
17,COc1cc(CN2CCc3c(c(C(=O)NCCCN4CCOCC4)nn3C)C2)cc2c1OCO2,-0.162
18,CCc1cc(C(=O)N2CC(=O)N(Cc3ccc(OC)cc3)CC(OCc3ccncc3)C2)n(C)n1 (stereo not given),-0.65
19,COc1ccc(CN2C[C@H](C(=O)Nc3ccc4c(c3)CCC4)C[C@H](C(=O)N3CCCCC3)C2)cc1OC,0.0365
20,CN1C(=O)N(Cc2ccccc2)C2(CCN(Cc3nc4ccccc4n3C)CC2)C1=O,-0.298

row,SMILES,z-score
1,Cc1nc2ccccc2nc1CN1CC(=O)N(C2CCCCC2)CC(OCc2cccnc2)C1 (stereo not given),6.23
2,CC(C)CNC(=O)[C@@H]1C[C@H](CN2CCOCC2)CN(Cc2nccn2C)C1,0.267
3,Cc1ccn2cc(C(=O)N3CCc4c(cc(-c5ccc(OC(F)(F)F)cc5)c(=O)n4C)C3)nc2c1,-0.543
4,CC(C)=CCNc1cc(C(=O)NCc2cn3ccccc3n2)cc(S(=O)(=O)NC(C)C)c1,-0.764
5,COc1ccc(/C=C/CN2CCc3c(cc(-c4cccc(-n5nc(C)cc5C)c4)c(=O)n3C)C2)cc1,-0.157
6,C[C@@H](O)[C@@H]1NC(=O)[C@@H]2C[C@H](NCc3cc4ccccc4s3)CN2C1=O,-0.73
7,CCc1cc(C(=O)N2CCc3c(c(C(=O)N4CCN(c5ccccc5)CC4)nn3CC)C2)n(C)n1,-0.0183
8,CC(C)C[C@@H]1NC(=O)[C@H]2CN(S(=O)(=O)c3cccc4ccccc34)CCN2C1=O,-0.159
9,CN(C)c1ncc(CN2CCc3c(cc(Cc4ccccc4)c(=O)n3Cc3ccc(F)cc3)C2)s1,0.0943
10,COC(=O)CCN1CC(OCc2ccncc2)CN(C(=O)Cc2c(F)cccc2Cl)CC1=O (stereo not given),0.103
11,C[C@@H](OCc1ccccc1)[C@@H]1NC(=O)[C@H]2CN(C(=O)Oc3ccccc3)CCN2C1=O,-0.114
12,O=c1c(/C=C/c2ccccc2)cc2c(n1Cc1ccccn1)CCN(C1CCOCC1)C2,0.293
13,CC(C)N1CC(OCc2ccc(F)cc2)CN(C(=O)c2ccc(C#CC(C)(C)O)o2)CC1=O (stereo not given),-0.177
14,CN1CCCc2cc(C(=O)N3CC(=O)N(Cc4ccccc4)CC(OCc4ccccn4)C3)ccc21 (stereo not given),-0.731
15,CC(C)CCN1C(=O)N(CC(N)=O)C(=O)C12CCN(Cc1nc3ccccc3s1)CC2,-0.574
16,CCN(CC)C(=O)c1cc(-c2ccc(C)s2)cc(S(=O)(=O)N2CCOCC2)c1,0.74
17,CCOC(=O)N1CCC(NC2CCc3c(c(C(=O)N(C)C)nn3Cc3ccccc3)C2)CC1 (stereo not given),0.468
18,Cc1ccnn1CCC(=O)N1CC(=O)N(CC(C)C)CC(OCc2ccccn2)C1 (stereo not given),-0.668
19,CC(C)Cn1nc(C(=O)N2CCOCC2)c2c1CCC(NCc1ccc(F)cc1)C2 (stereo not given),-0.12
20,Cn1c2c(cc(Cc3ccccc3F)c1=O)CN(C(=O)c1ccc(C#CC(C)(C)O)o1)CC2,0.668

# Experiment: galactose survival enhancers in mitochondrial complex I cybrids – cell-based, galactose medium, ATP luminescence, primary screen (AID 1645843);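 further: positive z means more ATP and so rescue of galactose-driven cybrid death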
# Settings: complex I mutant cybrid cells, 72 h, stronger effect = higher value
row,SMILES,z-score
1,CCC(CC)CNc1cc(C(=O)NCCN(C)C)cc(S(=O)(=O)Nc2ccc(OC)cc2)c1,-1.11 (inactive)
2,COc1ccc(CNC(=O)c2cc(NCc3nc[nH]c3C)cc(S(=O)(=O)N3CCCC3)c2)cc1,0.755 (inactive)
3,COC(=O)c1c(NC(=O)C2CCOC2)c2cc(NC(C)CO)cnc2n1CCCc1ccccc1 (stereo not given),-0.185 (inactive)
4,CC(C)CN1CC(OCc2cccc(F)c2)CN(C(=O)c2cccc(N3CCNC3=O)c2)CC1=O (stereo not given),0.795 (inactive)
5,CC(C)OCCNC1CCc2c(c(C(=O)N(C)Cc3ccccc3)nn2C)C1 (stereo not given),0.48 (inactive)
6,C[C@@H](NC(=O)N[C@H]1C[C@H]2C(=O)N[C@H](Cc3ccc(O)cc3)C(=O)N2C1)c1ccccc1,0.6 (inactive)
7,Cc1csc(-c2cc(C(=O)NCCN3CCCCC3)cc(S(=O)(=O)N3CCOCC3)c2)c1,-0.485 (inactive)
8,CC(C)NS(=O)(=O)c1cc(NC2CCCCC2)cc(C(=O)NC2Cc3ccccc3C2)c1,-0.045 (inactive)
9,Cc1ccc(-c2cc(C(=O)N(C)CCc3cnn(C)c3)cc(S(=O)(=O)N3CCOCC3)c2)s1,0.925 (inactive)
10,Cc1nnc(CN(C)C(=O)c2cc(-c3ccc(C)s3)cc(S(=O)(=O)N3CCOCC3)c2)o1,0.29 (inactive)
11,CC[C@@H]1NC(=O)[C@H]2CN(C(=O)Oc3cccc4ccccc34)CCN2C1=O,-1.61 (inactive)
12,Cc1cc(-c2cc3c(n(C)c2=O)CCN(Cc2ccc(Sc4nncn4C)o2)C3)ccc1F,0.445 (inactive)
13,CCN1CCN(C(=O)c2cc(-c3cc(C)cs3)cc(S(=O)(=O)N3CCOCC3)c2)CC1,2.05 (inactive)
14,Cc1ccc(CNC(=O)c2nn(C)c3c2CC(NC2CCN(Cc4ccccc4)CC2)CC3)o1 (stereo not given),-1.23 (inactive)
15,COc1ccc(CN2CC(OCc3cccnc3)CN(C(=O)C3=NN(C)C(=O)CC3)CC2=O)cc1 (stereo not given),1.23 (inactive)
16,CC(C)CCNc1cc(C(=O)N[C@H]2CCCCNC2=O)cc(S(=O)(=O)NC(C)C)c1,-0.51 (inactive)
17,COc1cc(CN2CCc3c(c(C(=O)NCCCN4CCOCC4)nn3C)C2)cc2c1OCO2,-0.765 (inactive)
18,CCc1cc(C(=O)N2CC(=O)N(Cc3ccc(OC)cc3)CC(OCc3ccncc3)C2)n(C)n1 (stereo not given),0.77 (inactive)
19,COc1ccc(CN2C[C@H](C(=O)Nc3ccc4c(c3)CCC4)C[C@H](C(=O)N3CCCCC3)C2)cc1OC,-1.66 (inactive)
20,CN1C(=O)N(Cc2ccccc2)C2(CCN(Cc3nc4ccccc4n3C)CC2)C1=O,-0.11 (inactive)

row,SMILES,z-score
1,Cc1nc2ccccc2nc1CN1CC(=O)N(C2CCCCC2)CC(OCc2cccnc2)C1 (stereo not given),-1.6 (inactive)
2,CC(C)CNC(=O)[C@@H]1C[C@H](CN2CCOCC2)CN(Cc2nccn2C)C1,0.2 (inactive)
3,Cc1ccn2cc(C(=O)N3CCc4c(cc(-c5ccc(OC(F)(F)F)cc5)c(=O)n4C)C3)nc2c1,1.4 (inactive)
4,CC(C)=CCNc1cc(C(=O)NCc2cn3ccccc3n2)cc(S(=O)(=O)NC(C)C)c1,-0.5 (inactive)
5,COc1ccc(/C=C/CN2CCc3c(cc(-c4cccc(-n5nc(C)cc5C)c4)c(=O)n3C)C2)cc1,-0.63 (inactive)
6,C[C@@H](O)[C@@H]1NC(=O)[C@@H]2C[C@H](NCc3cc4ccccc4s3)CN2C1=O,-0.615 (inactive)
7,CCc1cc(C(=O)N2CCc3c(c(C(=O)N4CCN(c5ccccc5)CC4)nn3CC)C2)n(C)n1,0.405 (inactive)
8,CC(C)C[C@@H]1NC(=O)[C@H]2CN(S(=O)(=O)c3cccc4ccccc34)CCN2C1=O,-0.92 (inactive)
9,CN(C)c1ncc(CN2CCc3c(cc(Cc4ccccc4)c(=O)n3Cc3ccc(F)cc3)C2)s1,-0.525 (inactive)
10,COC(=O)CCN1CC(OCc2ccncc2)CN(C(=O)Cc2c(F)cccc2Cl)CC1=O (stereo not given),1.43 (inactive)
11,C[C@@H](OCc1ccccc1)[C@@H]1NC(=O)[C@H]2CN(C(=O)Oc3ccccc3)CCN2C1=O,-1.46 (inactive)
12,O=c1c(/C=C/c2ccccc2)cc2c(n1Cc1ccccn1)CCN(C1CCOCC1)C2,0.925 (inactive)
13,CC(C)N1CC(OCc2ccc(F)cc2)CN(C(=O)c2ccc(C#CC(C)(C)O)o2)CC1=O (stereo not given),0.06 (inactive)
14,CN1CCCc2cc(C(=O)N3CC(=O)N(Cc4ccccc4)CC(OCc4ccccn4)C3)ccc21 (stereo not given),0.21 (inactive)
15,CC(C)CCN1C(=O)N(CC(N)=O)C(=O)C12CCN(Cc1nc3ccccc3s1)CC2,0.225 (inactive)
16,CCN(CC)C(=O)c1cc(-c2ccc(C)s2)cc(S(=O)(=O)N2CCOCC2)c1,-0.44 (inactive)
17,CCOC(=O)N1CCC(NC2CCc3c(c(C(=O)N(C)C)nn3Cc3ccccc3)C2)CC1 (stereo not given),-0.835 (inactive)
18,Cc1ccnn1CCC(=O)N1CC(=O)N(CC(C)C)CC(OCc2ccccn2)C1 (stereo not given),0.98 (inactive)
19,CC(C)Cn1nc(C(=O)N2CCOCC2)c2c1CCC(NCc1ccc(F)cc1)C2 (stereo not given),0.625 (inactive)
20,Cn1c2c(cc(Cc3ccccc3F)c1=O)CN(C(=O)c1ccc(C#CC(C)(C)O)o1)CC2,-0.48 (inactive)

# From PubChem BioAssay
